Data published in PubChem BioAssay (NCATS).
Results filed as inconclusive are left out. Where a call stands in place of a potency, no number is given. The source made the active and inactive calls. The call rests on the fitted dose curve; in most records, active means well fitted inhibition curve with a large enough effect; inconclusive means small, poorly fitted or top-dose-only effect; inactive means no such curve, though single readings can be large or run the other way.

test system: Zika virus NS2B-NS3 protease (linked construct); assay: Primary screen NINDS Rhodamine qHTS for Zika virus inhibitors (AID 1347160); settings: purified NS2B-NS3 protease, Rhodamine110 substrate fluorescence; series mostly up to 57.1 µM; further: nearly all actives have a fitted effect of over 55% in size
In short: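 Each compound, titrated, sat 15 min with 25 nM linked protease before 1.5 microM Rhodamine110 substrate went in. Fluorescence gain over the next 15 min, in pH 8.0 Tris with Tween 20, gave Hill-fitted curves.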

Compound	Potency
CC1=CC2/C=C(\C)CC[C@@H](O)[C@@H](O)[C@@H]3O[C@@H]3C(=O)[C@]23C(=O)N[C@@H](CC(C)C)[C@@H]3[C@@H]1C (stereo partly drawn)	inactive
COC(=O)CC(O)C1OC(c2ccccc2)C(O)C1O (stereo not drawn)	inactive
COC(=O)C1(C)c2[nH]c3ccccc3c2CCN1C(=O)CCl (stereo not drawn)	inactive
